Activity calls are given as the source filed them.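 The calls were made as follows: active = half-maximal concentration under 30 µM, fit with over 36% top-dose inhibition and error below a fifth of it; inactive = the rest.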
Each compound was assayed against Integrin alpha-4 (Homo sapiens) (UniProt P13612) (assay: allosteric VLA-4 ligands by LIBS antibody binding, SAR follow-up, U937 cells, powder samples, set 2 (AID 588448)). Details: HUTS-21 LIBS mAb binding, flow cytometry; series mostly up to 66.7 µM; inhibition: at the top concentration.
Chain of Integrin alpha-4 (Homo sapiens) (P13612 whole entry, looked up): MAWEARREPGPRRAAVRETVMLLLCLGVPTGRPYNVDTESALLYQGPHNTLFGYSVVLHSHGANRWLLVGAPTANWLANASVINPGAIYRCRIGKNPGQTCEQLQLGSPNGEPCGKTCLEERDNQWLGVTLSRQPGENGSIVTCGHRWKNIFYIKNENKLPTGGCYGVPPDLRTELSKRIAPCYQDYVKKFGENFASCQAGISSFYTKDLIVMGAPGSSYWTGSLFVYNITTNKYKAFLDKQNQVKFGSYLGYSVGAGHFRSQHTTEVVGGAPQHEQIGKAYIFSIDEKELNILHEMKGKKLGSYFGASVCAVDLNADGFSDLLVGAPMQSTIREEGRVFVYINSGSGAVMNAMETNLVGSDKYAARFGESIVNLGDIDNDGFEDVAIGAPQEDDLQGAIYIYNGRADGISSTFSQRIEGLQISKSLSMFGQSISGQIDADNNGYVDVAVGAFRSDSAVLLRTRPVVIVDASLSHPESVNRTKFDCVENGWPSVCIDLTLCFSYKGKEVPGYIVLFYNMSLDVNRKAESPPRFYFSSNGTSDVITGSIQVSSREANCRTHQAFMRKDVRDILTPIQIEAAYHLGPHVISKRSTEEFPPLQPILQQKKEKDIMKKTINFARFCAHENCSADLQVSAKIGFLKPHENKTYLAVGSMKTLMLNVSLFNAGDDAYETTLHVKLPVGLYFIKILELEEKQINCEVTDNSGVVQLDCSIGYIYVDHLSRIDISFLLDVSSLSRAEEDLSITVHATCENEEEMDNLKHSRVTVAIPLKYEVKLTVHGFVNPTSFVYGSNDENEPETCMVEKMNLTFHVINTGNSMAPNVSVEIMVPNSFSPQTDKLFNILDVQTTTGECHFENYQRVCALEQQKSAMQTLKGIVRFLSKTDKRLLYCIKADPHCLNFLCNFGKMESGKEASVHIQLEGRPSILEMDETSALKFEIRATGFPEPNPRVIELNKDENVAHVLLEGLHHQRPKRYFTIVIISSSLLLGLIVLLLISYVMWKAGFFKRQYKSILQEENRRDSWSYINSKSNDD

inhibition, inactive:
Cc1nc(C)c(C(=O)N2CCCC2c2nc3ccccc3s2)s1 (centres undefined) 5.91, COCCn1c(C2CC(=O)N(c3ccccc3C)C2)nc2ccccc21 (centres undefined) 10.7, CSc1ccccc1OCc1cc(C(=O)N2CCCC2)no1 7.51, O=C1C2CC=CCC2C(=O)N1Cc1csc(Cc2ccccc2)n1 (centres undefined) 15.8, Cc1ccc(C)n1-c1ccc(C(=O)N(C)Cc2ccco2)cc1 2.7, COCCn1c(C2CC(=O)N(Cc3ccco3)C2)nc2ccccc21 (centres undefined) 7.51, Cc1cc(C(=O)N2CCCC2c2nc3ccccc3s2)on1 (centres undefined) 22.9, CCN1CC(c2nc3ccccc3n2CCOc2ccccc2)CC1=O (centres undefined) 14.6, CCOc1ccccc1N1CC(c2nc3ccccc3n2C)CC1=O (centres undefined) 26.1, Cn1cc(C(=O)N2CCCC2c2nc3ccccc3s2)cn1 (centres undefined) 7.19, CN(Cc1ccco1)C(=O)c1ccc(-n2cnc3ccccc32)cc1 13, CCn1c(C2CC(=O)N(c3ccccc3OC)C2)nc2ccccc21 (centres undefined) 39.6, CCn1c(C2CC(=O)N(CCc3ccccc3)C2)nc2ccccc21 (centres undefined) 23.5, COCC(=O)N1CCC2(CCCN(CCc3ccccc3)C2=O)C1 (centres undefined) 38, COc1ccccc1N1CCN(CC(=O)c2ccc(F)cc2)CC1 -8.2, COc1ccc(-c2nn(Cc3ccccc3)cc2C(=O)N2CCC2)cc1 -0.18, Cc1ccc(-c2nc(CN3C(=O)C4CC=CCC4C3=O)cs2)cc1 (centres undefined) 5.59, Cc1cc(C(=O)N2CCCC2c2ccc3c(c2)OCCO3)sc1C (centres undefined) 5.59, CCOCCn1c(C2CC(=O)N(c3ccccc3)C2)nc2ccccc21 (centres undefined) 12.3, COc1ccc(C2CCCN2C(=O)c2sccc2C)cc1OC (centres undefined) 6.87, CC(=O)N(C)Cc1nc2ccccc2n1CCOc1ccc(C)cc1 22.3, COCCn1c(C2CC(=O)N(c3cccc(C)c3)C2)nc2ccccc21 (centres undefined) -13.7, CN1CC(c2nc3ccccc3n2CCOc2ccccc2)CC1=O (centres undefined) -8.52, COc1ccccc1Cn1c(C2CC(=O)N(C)C2)nc2ccccc21 (centres undefined) 4.63, Cc1oc(-c2cccs2)nc1CN1C(=O)C2CC=CCC2C1=O (centres undefined) 4.95, CCN1CC(c2nc3ccccc3n2Cc2ccccc2)CC1=O (centres undefined) 24.2, COc1cc(OCc2ccccc2)ccc1CN1CCN(C)CC1 -6.27, O=C(c1ccc(OCCN2CCCCC2)cc1)c1c(-c2ccc(O)cc2)sc2cc(O)ccc12 -87.7, Cc1nc2ccccc2n1CCc1noc(COc2ccccc2)n1 3.66

Reference: PubChem BioAssay AID588448 (NMMLSC, 2011)
